# Source: PubChem BioAssay
# Most compounds without a hit are left out; they make up all but 6.8% or so of the library.
# KB-V1 MDR tox = KB-V1 MDR subline cytotoxicity; KB-V1 MDR cells viability, CellTiter-Glo, 72 h; Potency, µM (series often up to 46.1 µM), actives largely listed as cytotoxic; hit rate 3.4% among 400,000; AID 1347076; also: % is scaled to controls: 0 for no effect and ±100 for the full control effect; nearly all actives have a fitted effect of over 60% in size
#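 Following 72 h at 37 degrees C with compound, KB-V1 cell viability was read by CellTiter-Glo luminescence, medium being phenol-red-free DMEM plus 10% FBS; concentration-response parameters came from normalized, curve-fitted qHTS data.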
# TSG101-PTAP inh = blocks PTAP/TSG101 interaction to inhibit HIV-1 budding; Potency, µM (series often up to 115 µM), for inactives: at the highest dose activity change, negative = inhibition, most hits filed as inhibitors; 340,000 tested, under 10 active; Fluorescence polarization, FITC-PTAP peptide / Tsg101 binding; active = well fitted inhibition curve with a large enough effect in the main read-out, with a control signal flat, not every such curve was filed as active; inconclusive = small, poorly fitted or top-dose-only effect, or effect the other way, or a change in a side signal; inactive = no such curve, though single readings can be large or run the other way; also: % of control where 0% means no effect
# Target sequence (Q99816 whole entry, looked up): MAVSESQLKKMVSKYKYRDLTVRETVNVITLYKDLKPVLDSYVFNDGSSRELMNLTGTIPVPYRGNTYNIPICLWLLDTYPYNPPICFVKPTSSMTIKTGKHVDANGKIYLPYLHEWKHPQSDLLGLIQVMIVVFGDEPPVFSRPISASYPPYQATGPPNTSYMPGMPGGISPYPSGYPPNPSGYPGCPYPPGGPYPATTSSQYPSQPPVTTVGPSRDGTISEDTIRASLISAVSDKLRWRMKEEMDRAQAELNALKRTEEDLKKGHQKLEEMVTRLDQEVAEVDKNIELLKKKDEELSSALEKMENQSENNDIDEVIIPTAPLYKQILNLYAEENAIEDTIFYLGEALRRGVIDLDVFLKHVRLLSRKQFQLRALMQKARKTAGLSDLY
#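 Steps: Tsg101 binding domain dispensed (10 uM final), compounds pinned in DMSO, FITC-labeled PTAP-motif peptide added (50 nM final); after 20 min binding at room temperature, polarization measured.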
# KB-3-1 cytotox = kills parental KB-3-1 adenocarcinoma cells; hit rate 1.4% among 400,000; AID 1347075; KB-3-1 viability, CellTiter-Glo ATP luminescence, 72 h; Potency, µM (top dose mostly 46.1 µM), usual class: cytotoxic; also: % is scaled to controls: 0 for no effect and ±100 for the full control effect; nearly all actives have a fitted effect of over 60% in size
#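 KB-3-1 cells, DMEM (no phenol red) + 10% FBS; compound by pin transfer, 72 h, 37 °C. Readout: CellTiter-Glo luminescence after 10 min. Data normalized, curve-fitted.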
# MCF10A rerep = inducers of DNA re-replication in MCF 10A breast cells; hit rate 2.9% among 350,000; AID 624296; MCF 10A DNA re-replication, Hoechst nuclear intensity, 48 h; Potency, µM (titrated, usually from 46.1 µM), inactives show top-dose activity, positive = re-replication, hits mostly activators; also: % of control where 0% means no effect; nearly all actives have a fitted effect of over 50% in size
# SW480 rerep = DNA re-replication induction in SW480 cells; SW480 DNA re-replication, Hoechst DNA content imaging, 48 h; Potency, µM (doses to about 46.1 µM), without a hit: top-dose re-replication activation, actives largely listed as activators; hit rate 1.8% among 340,000; AID 624297; also: % of control where 0% means no effect; nearly all actives have a fitted effect of over 55% in size
#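 Cells (250 per well) received 23 nL compound or DMSO by pin tool and were kept 48 hr at 37 C, 5% CO2. Nuclei were then stained with Hoechst for 40 min and scanned for DNA content.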
# PINK1 modulator = modulators of PINK1 expression; PINK1 immunofluorescence, high-content cytometry, 24 h; Potency, µM (doses to about 76.6 µM), for inactives: at the top dose activation (PINK1 increase), actives largely listed as activators; hit rate 0.2% among 410,000; AID 624263; active = well fitted activation curve with a large enough effect; inconclusive = small, poorly fitted or top-dose-only effect; cell line not stated here; also: % of control where 0% means no effect; nearly all actives have a fitted effect of over 65% in size
#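 Fluorescence from anti-PINK1 antibody, together with nuclear and cell stains, was scanned on a laser-scanning cytometer. Before staining, stable-line cells were incubated 24 hours with compounds at 5 concentrations; primary antibody 12 h at 10 degrees C.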
# * = called active by the depositor; i = inactive; ? = inconclusive; . = not tested or not shown; [ ] = another dose, or the depositor's remark. Unless noted, calls follow the shape of the dose curve; as a rule, active = well fitted curve in the direction sought with a large enough effect; inconclusive = small, poorly fitted or top-dose-only effect, or another doubt; inactive = no such curve, though single readings can be large; an effect the other way counts as inactive or inconclusive. Potency is read from the fitted curve at half-maximal effect.
SMILES,KB-V1 MDR tox,TSG101-PTAP inh,KB-3-1 cytotox,MCF10A rerep,SW480 rerep,PINK1 modulator
CCc1ccccc1Nc1nn2c(=O)c3ccc(C(=O)NCCCOC(C)C)cc3nc2s1,.,.,.,.,.,0%
Cc1ccc(NC(=O)CSc2ncnc3ccccc23)cc1S(=O)(=O)N1CCCCC1,i,-2%,i,?,0%,-2%
CNc1oc(-c2ccccc2Cl)nc1P(=O)(c1ccccc1)c1ccccc1,i,-1%,i,19%,-3%,-2%
CCOC(=O)c1cc(C#N)c(SC)nc1C,i,-2%,i,0%,-8%[9.22 µM],3%
O=C(Nc1nnc(S(=O)(=O)N2CCN(c3ccc(F)cc3)CC2)s1)c1ccc(Cl)cc1,i,.,i,.,.,0%
CCCCc1nn2c(=O)cc(COC(=O)c3cccc(Cl)c3)nc2s1,i,.,i,.,.,0%
CC(=O)OCC(=O)[C@@]1(O)CC[C@H]2[C@@H]3CCC4=CC(=O)C=C[C@]4(C)[C@H]3[C@@H](O)C[C@@]21C,i,-1%,i,4%,-3%,3%
N#C/C(=C/c1cn(-c2ccccc2)nc1-c1cccc(OCc2ccc(F)cc2)c1)C(=O)NCCCn1ccnc1,16µM*,0%,?,10µM*,?,1%
CC(C)OC(=O)C(=O)NNc1ccccc1,i,2%,?,10µM*,3%,3%
Brc1cc(Br)c2ncnc(N3CCCCC3)c2c1,?,-3%,8.2µM*,5.8µM*,?,1%
O=C(CCC1N=C2c3ccccc3N=C(SCc3ccccc3F)N2C1=O)NCc1ccccc1 (stereo not drawn),i,.,i,.,.,0%
CC(=O)Nc1cccc(NC(=O)CSc2ncc(-c3ccc(Cl)cc3)n2Cc2ccco2)c1,?,-1%,?,16µM*,-14%,-1%
COc1ccccc1CNC(=O)[C@H](CCSC)NC(=O)[C@@H]1Cc2ccccc2CN1,i,-2%,?,16%,7.3µM*,1%
CC(=O)OCc1c(C(F)(F)F)nn(C)c1Oc1ccccc1,?,-6%,i,4%,-7%,-5%
CCC(=C(c1ccc(O)cc1)c1ccc(OCCN(C)C)cc1)c1ccccc1,i,.,i,.,.,2%
COCCN(C(=O)CCC(=O)Nc1cc(C)on1)C(C(=O)NC1CCCC1)c1ccccc1C (stereo not drawn),i,-6%,i,-1%,-27%,0%
Cc1cc(CN2CCN(c3cccc(C)c3C)CC2)cs1,.,.,.,.,.,13%
COC(=O)[C@@]1(Cc2ccc(F)cc2)[C@H]2c3cc(C(=O)N(C)C)n(Cc4ccc(OC)c(OC)c4)c3C[C@H]2CN1C(=O)c1ccccc1,i,-4%,i,-6%,?,0%
C(=C\c1ccccc1)/CN1CCN(C(c2ccnc3ccccc23)c2nnnn2C2CCCC2)CC1 (stereo not drawn),15µM*,.,i,.,.,0%
O=C(N/N=C\c1ccc([N+](=O)[O-])o1)c1cncc(Br)c1,?,0%,?,?,26%,-2%
C=CCNC(=O)C(=O)NCCOc1ccccc1Cl,i,-5%,7.3µM*,?,21µM*,13%
COc1ccc(-c2coc3c(C(=O)Nc4ccc(OC)nc4)cccc23)c(C)c1,i,.,i,.,.,2%
Cc1ccc(S(=O)(=O)N2CCN(c3nc(-c4cncs4)nc4ccccc34)CC2)cc1,.,.,.,.,.,0%
C/C(=N\NC(=O)C12CCC(C)(C(=O)O1)C2(C)C)c1ccccc1O (stereo not drawn),?,-3%,?,?,3.7µM*,1%
Cc1ccc(-c2nnc(SCC(=O)N3CCc4ccccc43)o2)cc1,i,.,i,.,.,-2%
SMILES,KB-V1 MDR tox,TSG101-PTAP inh,KB-3-1 cytotox,MCF10A rerep,SW480 rerep,PINK1 modulator
Cn1c(SCC2CCCO2)nnc1C1CCN(Cc2ccco2)CC1 (stereo not drawn),.,.,.,.,.,-1%
Cc1ccc(-n2ncc(C(=O)NCc3cccs3)c2C2CCN(C(=O)OC(C)(C)C)CC2)cc1,i,.,i,.,.,-2%
Cc1ccc(NC(=O)c2cc3ccccc3o2)cc1S(=O)(=O)N(C)C,?,-9%,i,9%,-2%,0%
CCN(CC)c1ccc2cc(NC(=O)CCC(=O)O)c(=O)oc2c1,i,?,i,11%,17%,-1%[38.3 µM]
O=C(CNC(=O)c1cc2c(n(-c3ccccc3)c1=O)CCCC2=O)c1ccccc1,.,-3%,.,?,5%,-3%
N/C(=N\OC(=O)N1CCOCC1)c1ccc(Br)cc1,21µM*,-1%,i,?,?,-1%
OCCN1CCN(c2nc(-c3ccccc3)c3cc(Cl)ccc3n2)CC1,i,-3%,?,?,15µM*,-3%
Cc1ccccc1Cn1cc(NC(=O)c2noc3c2CC(C(C)(C)C)CC3)cn1 (stereo not drawn),18µM*,0%,i,?,?,18%[38.3 µM]
CCN(CC)c1nc(-c2ccc(Cl)cc2)cc(C(F)(F)F)c1C#N,i,0%,i,1.2µM*,?,0%
Cc1cc(NCc2ccccn2)n2ncc(-c3ccc(Cl)cc3)c2n1,?,0%,i,5%,?,5%
CCOCCCn1c(=N)c(S(=O)(=O)c2ccc(C)cc2)cc2c(=O)n3ccccc3nc21,?,.,i,.,.,0%
CCOc1ccc(S(=O)(=O)Nc2cc(C)ccn2)c2ccccc12,18µM*,-4%,?,24%,13%,0%[38.3 µM]
CN1C(=O)CSc2ccc(NC(=O)N3CCN(c4ccccn4)CC3)cc21,18µM*,0%,i,-39%,-6%,5%
Cc1ccc(CN2CC(C(=O)Nc3ccc(C)c(S(=O)(=O)N4CCCCC4)c3)CC2=O)cc1 (stereo not drawn),21µM*,-1%,16µM*,?,1%,7%
COc1cccc(N/C(SCc2ccccc2C)=C(/C#N)C(=O)NCc2cccs2)c1,5.2µM*,-3%,i,10%,-23%,-1%
CC1=CC(C)(C)Nc2ccc(Cc3ccc4c(c3)C(C)=CC(C)(C)N4)cc21,i,-3%,i,29µM*,1%,2%
C/C(=N\OCC(=O)Nc1ccccc1Br)c1cccs1,i,1%,i,?,0.15µM*,0%
CCOC(=O)c1c(-c2ccccc2)csc1NC(=O)CSc1nc(N)cc(N)n1,3.3µM*,-1%,6.5µM*,?,-20%,0%
CCCc1ccc(-c2cc(NC(=O)CSc3n[nH]c(N)n3)n(-c3ccccc3)n2)cc1,i,-3%,i,21µM*,?,2%[38.3 µM]
